Source: PubChem
BoNT-F LC inh = blocks Botulinum neurotoxin F light chain protease; Multiplex microsphere protease cleavage assay, flow cytometry; inhibition, % at 10 µM; actives 0.22% (n = 360,000); AID 588497; in the data active = inhibition above about 35%, passing the limit was not always enough; inconclusive = no clear call, values can overlap the other calls; note: plate controls were buffer without enzyme for full effect and enzyme alone for no effect
Anthrax LF inh2 = inhibitors of Bacillus anthracis lethal factor protease; actives 0.12% (n = 360,000); P15917; AID 588501; multiplex microsphere protease cleavage assay, LF; inhibition, % at 10 µM; note: plate controls were buffer without enzyme for full effect and enzyme alone for no effect
Bead autofluor = counter-screen for toxin protease inhibitors: compound fluorescence; compound autofluorescence counterscreen, microsphere flow cytometry; hits give high values; fluorescence intensity (concentration not given with the values); actives 3.1% (n = 360,000); in the data active = fluorescence intensity above about 16000; inconclusive = no clear call, values can overlap the other calls
TcdB inh = inhibitors of Clostridioides difficile toxin B glycohydrolase; P18177; actives 0.24% (n = 350,000); inhibition, % at 9.99 µM; TcdB glycohydrolase enzymatic assay, plate reader; in the data active = inhibition above about 10%
BoNT-A LC inh2 = inhibitors of Botulinum neurotoxin A light chain protease | multiplex microsphere protease substrate cleavage, flow cytometry | actives 0.17% (n = 360,000) | AID 588499 | inhibition, % at 10 µM; note: plate controls were buffer without enzyme for full effect and enzyme alone for no effect
* hit, by the source's call; ? = inconclusive; . = no result shown. The entries come from a sample that favours hits as a whole. Cut-off read from the data, not from the text of the source, unless noted: active = inhibition above about 30%; inconclusive = no clear call, values can overlap the other calls; inactive = below that.

SMILES | BoNT-F LC inh | Anthrax LF inh2 | Bead autofluor | TcdB inh | BoNT-A LC inh2
CCc1nc2cc(Cl)c(Cl)cc2nc1CC | -8 | 2 | 4282 | 3 | 0
CC(=O)N(C)C[C@H]1Oc2cc(/C=C/c3ccccc3)ccc2S(=O)(=O)N([C@H](C)CO)C[C@H]1C | . | . | . | 1 | .
O=C1c2ccccc2-c2cc(Br)ccc2NC1O (stereo unspecified) | -14 | -11 | 3457 | -4 | 0
CC1C(=O)CC(c2ccc([N+](=O)[O-])cc2)NC1c1ccc([N+](=O)[O-])cc1 (stereo unspecified) | -26 | -4 | 4510 | 2 | -2
O=c1/c(=C/c2cccc3ccccc23)sc2ncnn12 | 4 | 7 | 4260 | . | 0
Cc1ccc(CNC(=O)c2ccc(S(=O)(=O)N3CCCCCC3)cc2)cc1 | 1 | 3 | 3339 | -2 | 0
CCN(CC)C(=O)Oc1ccccc1NC(C)=O | -4 | 0 | 20729* | . | ?
Cc1cc(C)c2c(=O)n(CC(=O)Nc3ccc(Cl)cc3)sc2n1 | 5 | -7 | 3796 | 0 | 48*
O=C(C[C@@H]1CC[C@H](NC(=O)CN2CCOCC2)[C@H](CO)O1)NC1CCCCC1 | . | . | . | 0 | .
Cc1ccc(S(=O)(=O)c2nc(Nc3ccccc3N3CCOCC3)sc2Cl)cc1 | -2 | 0 | 16143* | . | 1
COCC(=O)Nc1ccc2c(c1)[C@H]1C[C@@H](CC(=O)NC3CCCC3)O[C@H](CO)[C@H]1O2 | . | . | . | 1 | .
C[C@@H]1CN([C@H](C)CO)C(=O)c2cc(N(C)C)ccc2O[C@H]1CN(C)C(=O)Nc1ccc(C(F)(F)F)cc1 | . | . | . | -1 | .
Cc1ccc(S(=O)(=O)N2CCC(C(=O)N3CCC[C@H]3C(=O)NCc3ccccc3)CC2)cc1 | -6 | 0 | 21009* | . | -5
CC1CCCN(C(=O)CCS(=O)(=O)Cc2ccccc2)C1 (stereo unspecified) | 2 | -3 | 16402* | . | 0
CCCCN1CCC(C#N)(Nc2ccccc2)CC1 | -6 | 0 | 24452* | 2 | -4
COc1cccc(CNc2ccccn2)c1O | ? | -10 | 4522 | -4 | -2
Cc1cc(C(=O)Nc2ccc3c(c2)C(=O)N(C)[C@@H]2CC[C@@H](CC(=O)NC4CCCC4)O[C@H]2CO3)no1 | . | . | . | 0 | .
O=C(Cn1nnc(-c2cccc(C(F)(F)F)c2)n1)N1CCOCC1 | 1 | -4 | 22585* | 1 | 1
CC(=O)N1[C@H](C(=O)NCc2ccccc2F)[C@@H](CO)[C@@H]2Cn3c(ccc(-c4ccccc4)c3=O)[C@@H]21 | . | . | . | 0 | .
O=C(NCc1cccc(C(F)(F)F)c1)C1CCN(c2ncccn2)CC1 | 2 | 1 | 22251* | . | 1
CC1CCN(S(=O)(=O)c2cc(Br)cc(C(=O)NC3=NCCS3)c2)CC1 | -7 | 0 | 24164* | . | 0
CCCC(=O)NC1=C(C#N)C2(CCCC2)Cc2ccccc21 | -9 | -2 | 17626* | . | ?
COc1ccc(N2CCN(Cc3nc4ccsc4c(=O)[nH]3)CC2)cc1 | -2 | -1 | 20654* | . | 0
CO[C@H]1CN(C)C(=O)c2ccc(NC(=O)Nc3ccccc3F)cc2OC[C@@H](C)N(C(C)=O)C[C@H]1C | . | . | . | 0 | .
C[C@H]1CN([C@@H](C)CO)C(=O)Cc2cc(NS(=O)(=O)c3ccccc3)ccc2O[C@@H]1CN(C)C(=O)Nc1ccc(F)cc1 | . | . | . | 0 | .
SMILES | BoNT-F LC inh | Anthrax LF inh2 | Bead autofluor | TcdB inh | BoNT-A LC inh2
CCN(CC)C(=O)CSc1nnc([C@@H](NC(=O)OC(C)(C)C)C(C)C)o1 | -3 | 1 | 17771* | . | -3
CCCc1[nH]nc2c1C(c1ccc(OC(=O)N3CCOCC3)cc1)C(C#N)=C(N)O2 (stereo unspecified) | -9 | 0 | 9715 | 1 | -1
COc1ccc(NC(=O)N2C[C@@H]3N[C@H](C2)[C@@H]3c2ccc(-c3ccc(OC)cc3)cc2)cc1 | . | . | . | 0 | .
O=C(CSc1ncn[nH]1)Nc1ccccc1Sc1ccccc1 | 0 | -4 | 23235* | . | ?
C=CCn1c(=O)[nH]c2cc(C(=O)N3CCN(c4ccc(C(C)=O)cc4)CC3)ccc2c1=O | 0 | 0 | 5776 | . | 0
NC(=O)c1cc([N+](=O)[O-])ccc1NCc1cccnc1 | 1 | -2 | 4466 | 0 | 0
Cc1cc(C(=O)COC(=O)c2ccccc2O)c(C)n1CC1CCCO1 (stereo unspecified) | -4 | -1 | 3893 | 3 | 0
CSc1ccccc1C(=O)Nc1cc(C)cc(C)c1 | 12 | 0 | 2436 | . | 0
O=c1c2sccc2nc(SCc2cc(=O)n3ccccc3n2)n1Cc1ccccn1 | . | . | . | 3 | .
CC(=O)N(C)C[C@@H]1Oc2ncc(C#Cc3cccc(F)c3)cc2C(=O)N([C@@H](C)CO)C[C@H]1C | . | . | . | -2 | .
COCc1cc(C)nc(N2CCN(c3ccccc3)CC2)c1C#N | -1 | -1 | 23159* | . | -1
CCc1nc(N2CCCCC2)c2oc3ccccc3c2n1 | -4 | -2 | 23515* | . | -4
CC(C)N(Cc1nc(-c2ccccc2)no1)C(=O)c1ccc(Cl)cc1 | -7 | -5 | 4289 | -10 | 0
COc1ccc(-c2nc(C#N)c(NCc3ccccc3Cl)o2)cc1OC | -2 | 4 | 9497 | 2 | 1
O=C(NCc1nc2ccccc2[nH]1)c1cccc(S(=O)(=O)N2CCOCC2)c1 | -1 | 1 | 22223* | . | 0
O=C(Nc1cccc(C(=O)O)c1)/C(=C\c1ccccc1)NC(=O)c1ccccc1Cl | 41* | 2 | 5393 | . | 4
CCN1/C(=C/c2ccc3cc(C)ccc3[n+]2CC)Sc2ccc3sccc3c21 | -101 | -71 | 3616 | . | 49*
COc1ccc(NC(=O)CSc2nc3ccc(OC)cc3[nH]2)cc1 | 3 | -2 | 3514 | 0 | 0
O=c1c2ccccc2sn1-c1cccc(Cl)c1 | 1 | -1 | 3643 | -1 | 3
Cc1ccc2c3c(c(SCC(=O)Nc4nonc4C)nc2c1)CCCC3 | -1 | -3 | 23233* | . | ?
COc1ccccc1S(=O)(=O)N[C@H]1C=C[C@H](CC(=O)N2CCN(C)CC2)O[C@H]1CO | . | . | . | -12 | .
COc1ccc(CCN2C(=O)CCC2(C)C(=O)NC2CCCC2)cc1OC (stereo unspecified) | -10 | 1 | 4572 | 1 | -1
COc1ccc(NC(=O)Nc2ccc3c(c2)CC(=O)N([C@H](C)CO)C[C@H](C)[C@H](CN(C)S(=O)(=O)c2c(C)noc2C)O3)cc1 | . | . | . | 0 | .
CCOc1cc2[nH]c(=S)n(CCOC)c(=O)c2cc1OCC | -2 | -4 | 22228* | . | -1
N=Cc1c(O)n(-c2cccc(Cl)c2)c(=O)[nH]c1=O | -2 | -2 | 23754* | . | -1
Cn1c(=O)c2c(nc(CN3CCN(Cc4ccccc4)CC3)n2Cc2ccc(F)cc2)n(C)c1=O | 5 | -1 | 6409 | -1 | 0
Cc1cccc(NS(=O)(=O)c2ccc(C3CCCCC3)cc2)n1 | -3 | 0 | 22937* | . | -2
